PMC11006913
Numbering of substitutions follows the chain as printed.

Legend:
Assay in all cases: PBM; 200 nM protein, PBS
Details in all cases: dsDNA, one strand shown
VAX1 [1] = molecular target: VAX1 (Homo sapiens, UniProt Q5SQQ9 86-172)
VAX1 [2] = molecular target: VAX1 (Homo sapiens, UniProt Q5SQQ9 86-172, T142I)
VAX1 [3] = molecular target: VAX1 (Homo sapiens, UniProt Q5SQQ9 86-172, K157R)
ALX1 = ALX1 (Homo sapiens, UniProt Q15699 118-204)
VENTX [4] = molecular target: T1, VENTX (Homo sapiens, UniProt O95231 78-163, R121Q)
T1 sequence: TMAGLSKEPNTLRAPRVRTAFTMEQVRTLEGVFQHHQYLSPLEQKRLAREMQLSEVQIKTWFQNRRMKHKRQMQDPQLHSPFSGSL

SIX6 [5] = molecular target: T2, SIX6 (Homo sapiens, UniProt O95475 114-200, L167I)
T2 sequence: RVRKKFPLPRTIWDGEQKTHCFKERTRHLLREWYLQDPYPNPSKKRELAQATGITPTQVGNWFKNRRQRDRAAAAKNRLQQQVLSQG

VENTX [6] = molecular target: T3, VENTX (Homo sapiens, UniProt O95231 78-163)
T3 sequence: T1 sequence with Q44R

SIX6 [7] = molecular target: T4, SIX6 (Homo sapiens, UniProt O95475 114-200, L143V)
T4 sequence: T2 sequence with L30V, I54L

SIX6 [8] = molecular target: T5, SIX6 (Homo sapiens, UniProt O95475 114-200, H141N)
T5 sequence: T2 sequence with H28N, I54L

SIX6 [9] = molecular target: T6, SIX6 (Homo sapiens, UniProt O95475 114-200, T165P)
T6 sequence: T2 sequence with T52P, I54L

SIX6 [10] = molecular target: T7, SIX6 (Homo sapiens, UniProt O95475 114-200, L167M)
T7 sequence: T2 sequence with I54M

SIX6 [11] = molecular target: T8, SIX6 (Homo sapiens, UniProt O95475 114-200, L143M)
T8 sequence: T2 sequence with L30M, I54L

SIX6 [12] = molecular target: T9, SIX6 (Homo sapiens, UniProt O95475 114-200, L143I)
T9 sequence: T2 sequence with L30I, I54L

SIX6 [13] = molecular target: T10, SIX6 (Homo sapiens, UniProt O95475 114-200, T165G)
T10 sequence: T2 sequence with T52G, I54L

SIX6 [14] = molecular target: T11, SIX6 (Homo sapiens, UniProt O95475 114-200, T139Q)
T11 sequence: T2 sequence with T26Q, I54L

SIX6 [15] = molecular target: T12, SIX6 (Homo sapiens, UniProt O95475 114-200, T165A)
T12 sequence: T2 sequence with T52A, I54L

SIX6 [16] = molecular target: T13, SIX6 (Homo sapiens, UniProt O95475 114-200, L167V)
T13 sequence: T2 sequence with I54V

SIX6 [17] = molecular target: T14, SIX6 (Homo sapiens, UniProt O95475 114-200)
T14 sequence: T2 sequence with I54L

SIX6 [18] = molecular target: T15, SIX6 (Homo sapiens, UniProt O95475 114-200, T165I)
T15 sequence: T2 sequence with T52I, I54L

HOXB9 [19] = molecular target: HOXB9 (Homo sapiens, UniProt P17482 171-250, T197M)
Chain of HOXB9 (Homo sapiens, UniProt P17482 171-250, T197M) (P17482 171-250 T197M): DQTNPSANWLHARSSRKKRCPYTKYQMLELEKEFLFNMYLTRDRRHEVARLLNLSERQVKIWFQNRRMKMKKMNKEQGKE

VENTX [20] = molecular target: T16, VENTX (Homo sapiens, UniProt O95231 78-163, Y115F)
T16 sequence: T1 sequence with Y38F, Q44R

HOXB9 [21] = molecular target: HOXB9 (Homo sapiens, UniProt P17482 171-250)
Chain of HOXB9 (Homo sapiens, UniProt P17482 171-250) (P17482 171-250): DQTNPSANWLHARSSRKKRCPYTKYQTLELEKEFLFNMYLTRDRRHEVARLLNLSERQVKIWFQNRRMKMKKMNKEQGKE

MSX2 [22] = molecular target: MSX2 (Homo sapiens, UniProt P35548 130-214, R199I)
Chain of MSX2 (Homo sapiens, UniProt P35548 130-214, R199I) (P35548 130-214 R199I): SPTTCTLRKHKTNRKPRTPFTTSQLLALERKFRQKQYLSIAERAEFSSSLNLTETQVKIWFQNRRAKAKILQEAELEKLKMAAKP

MSX2 [23] = molecular target: MSX2 (Homo sapiens, UniProt P35548 130-214)
Chain of MSX2 (Homo sapiens, UniProt P35548 130-214) (P35548 130-214): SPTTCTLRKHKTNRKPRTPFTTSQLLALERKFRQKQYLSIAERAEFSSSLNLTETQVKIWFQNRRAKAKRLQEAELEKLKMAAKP

HOXB9 [24] = molecular target: HOXB9 (Homo sapiens, UniProt P17482 171-250, R186Q)
Chain of HOXB9 (Homo sapiens, UniProt P17482 171-250, R186Q) (P17482 171-250 R186Q): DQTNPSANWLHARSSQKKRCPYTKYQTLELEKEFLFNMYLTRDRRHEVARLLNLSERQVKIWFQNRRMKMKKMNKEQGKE

MSX2 [25] = molecular target: MSX2 (Homo sapiens, UniProt P35548 130-214, F161Y)
Chain of MSX2 (Homo sapiens, UniProt P35548 130-214, F161Y) (P35548 130-214 F161Y): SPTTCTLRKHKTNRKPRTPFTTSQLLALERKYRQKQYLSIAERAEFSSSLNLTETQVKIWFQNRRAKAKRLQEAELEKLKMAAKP

Chain of VAX1 (Homo sapiens, UniProt Q5SQQ9 86-172) (Q5SQQ9 86-172): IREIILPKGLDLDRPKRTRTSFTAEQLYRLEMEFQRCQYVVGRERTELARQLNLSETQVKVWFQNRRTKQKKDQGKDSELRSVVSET
Chain of VAX1 (Homo sapiens, UniProt Q5SQQ9 86-172, T142I) (Q5SQQ9 86-172 T142I): as the sequence (Q5SQQ9 86-172) above, with T57I counted along it
Chain of VAX1 (Homo sapiens, UniProt Q5SQQ9 86-172, K157R) (Q5SQQ9 86-172 K157R): as the sequence (Q5SQQ9 86-172) above, with K72R counted along it
Chain of ALX1 (Q15699 118-204): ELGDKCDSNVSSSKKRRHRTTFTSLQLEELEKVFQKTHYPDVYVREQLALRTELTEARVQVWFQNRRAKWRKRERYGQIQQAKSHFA

CGGTCGAC
binding signal (VAX1 [1]): 7.17 upbm affinity estimate (log intensity, higher = more binding, comparable within an allelic series)
binding signal (VAX1 [2]): 7.28 upbm affinity estimate (log intensity, higher = more binding, comparable within an allelic series)
binding signal (VAX1 [3]): 7.34 upbm affinity estimate (log intensity, higher = more binding, comparable within an allelic series)

CCCGGCAG
binding signal (VAX1 [1]): 7.23 upbm affinity estimate (log intensity, higher = more binding, comparable within an allelic series)
binding signal (VAX1 [2]): 7.18 upbm affinity estimate (log intensity, higher = more binding, comparable within an allelic series)
binding signal (VAX1 [3]): 7.28 upbm affinity estimate (log intensity, higher = more binding, comparable within an allelic series)

ACTCTTAA
binding signal (ALX1): 8.51 upbm affinity estimate (log intensity, higher = more binding, comparable within an allelic series)

ATGATATG
binding signal (VENTX [4]): 9.57 upbm affinity estimate (log intensity, higher = more binding, comparable within an allelic series)
binding signal (SIX6 [5]): 11.3 upbm affinity estimate (log intensity, higher = more binding, comparable within an allelic series)
binding signal (VENTX [6]): 9.91 upbm affinity estimate (log intensity, higher = more binding, comparable within an allelic series)
binding signal (SIX6 [7]): 10.4 upbm affinity estimate (log intensity, higher = more binding, comparable within an allelic series)
binding signal (SIX6 [8]): 11.3 upbm affinity estimate (log intensity, higher = more binding, comparable within an allelic series)
binding signal (SIX6 [9]): 9.99 upbm affinity estimate (log intensity, higher = more binding, comparable within an allelic series)
binding signal (SIX6 [10]): 10.7 upbm affinity estimate (log intensity, higher = more binding, comparable within an allelic series)
binding signal (SIX6 [11]): 11.1 upbm affinity estimate (log intensity, higher = more binding, comparable within an allelic series)
binding signal (SIX6 [12]): 10.5 upbm affinity estimate (log intensity, higher = more binding, comparable within an allelic series)
binding signal (SIX6 [13]): 11.4 upbm affinity estimate (log intensity, higher = more binding, comparable within an allelic series)
binding signal (SIX6 [14]): 11.3 upbm affinity estimate (log intensity, higher = more binding, comparable within an allelic series)
binding signal (SIX6 [15]): 11.2 upbm affinity estimate (log intensity, higher = more binding, comparable within an allelic series)
binding signal (SIX6 [16]): 11.1 upbm affinity estimate (log intensity, higher = more binding, comparable within an allelic series)
binding signal (SIX6 [17]): 11.1 upbm affinity estimate (log intensity, higher = more binding, comparable within an allelic series)
binding signal (SIX6 [18]): 11.1 upbm affinity estimate (log intensity, higher = more binding, comparable within an allelic series)

GCGCGCCC
binding signal (VENTX [4]): 8.19 upbm affinity estimate (log intensity, higher = more binding, comparable within an allelic series)
binding signal (HOXB9 [19]): 8.46 upbm affinity estimate (log intensity, higher = more binding, comparable within an allelic series)
binding signal (SIX6 [5]): 8.73 upbm affinity estimate (log intensity, higher = more binding, comparable within an allelic series)
binding signal (VENTX [6]): 8.26 upbm affinity estimate (log intensity, higher = more binding, comparable within an allelic series)
binding signal (SIX6 [7]): 8.71 upbm affinity estimate (log intensity, higher = more binding, comparable within an allelic series)
binding signal (SIX6 [8]): 8.79 upbm affinity estimate (log intensity, higher = more binding, comparable within an allelic series)
binding signal (SIX6 [9]): 8.94 upbm affinity estimate (log intensity, higher = more binding, comparable within an allelic series)
binding signal (VENTX [20]): 8.22 upbm affinity estimate (log intensity, higher = more binding, comparable within an allelic series)
binding signal (SIX6 [10]): 8.76 upbm affinity estimate (log intensity, higher = more binding, comparable within an allelic series)
binding signal (SIX6 [11]): 8.75 upbm affinity estimate (log intensity, higher = more binding, comparable within an allelic series)
binding signal (SIX6 [12]): 8.78 upbm affinity estimate (log intensity, higher = more binding, comparable within an allelic series)
binding signal (SIX6 [13]): 8.82 upbm affinity estimate (log intensity, higher = more binding, comparable within an allelic series)
binding signal (HOXB9 [21]): 8.66 upbm affinity estimate (log intensity, higher = more binding, comparable within an allelic series)
binding signal (SIX6 [14]): 8.77 upbm affinity estimate (log intensity, higher = more binding, comparable within an allelic series)
binding signal (MSX2 [22]): 9.61 upbm affinity estimate (log intensity, higher = more binding, comparable within an allelic series)
binding signal (SIX6 [15]): 8.75 upbm affinity estimate (log intensity, higher = more binding, comparable within an allelic series)
binding signal (MSX2 [23]): 9.64 upbm affinity estimate (log intensity, higher = more binding, comparable within an allelic series)
binding signal (SIX6 [16]): 8.91 upbm affinity estimate (log intensity, higher = more binding, comparable within an allelic series)
binding signal (SIX6 [17]): 8.8 upbm affinity estimate (log intensity, higher = more binding, comparable within an allelic series)
binding signal (SIX6 [18]): 8.71 upbm affinity estimate (log intensity, higher = more binding, comparable within an allelic series)
binding signal (HOXB9 [24]): 8.61 upbm affinity estimate (log intensity, higher = more binding, comparable within an allelic series)
binding signal (MSX2 [25]): 9.62 upbm affinity estimate (log intensity, higher = more binding, comparable within an allelic series)
